Screens from PubChem BioAssay.
SNCA expr inhib: inhibitors of alpha-synuclein (SNCA) gene expression; HEK-293 SNCA-luciferase knock-in, luminescence, 24 h; Potency, µM (highest dose often 57.2 µM), for inactives: top-dose activity change, negative = inhibition, most hits filed as inhibitors; 140,000 compounds, 0.17% hits;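 also: potency is read from the fitted curve at half-maximal effect; plate controls were DMSO cells for no effect and cell-free wells for full effect; nearly all actives have a fitted effect of over 45% in size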
IP6K1 inh: inhibitors of human IP6K1; activity change, % (series mostly up to about 58 µM); IP6K1 kinase, ADP-Glo luminescence, 2 h; stronger effect = lower value; 140,000 compounds, 0.81% hits; AID 1645851; Q92551; in the data active = activity change below about -25%; also: % is scaled to controls: 0 for no effect and ±100 for the full control effect
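ADP-Glo luminescence measures ADP made by human IP6K1 during a 2 h RT reaction with ATP/IP6 (mix at 1.3 mM/130 uM); top library doses 57.5 and 19.1 uM final.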
SNCA viab count: cell viability loss counter-screen; 150,000 compounds, 0.12% hits; AID 1671193; HEK-293-SNCA-luc viability, GF-AFC fluorescence, 24 h; Potency, µM (highest dose often 57.1 µM), for the others: top-dose activity change, negative = cytotoxicity, hits mostly cytotoxic;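 also: potency is read from the fitted curve at half-maximal effect; 0% = DMSO-treated cells and -100% = medium-only wells without cells; nearly all actives have a fitted effect of over 30% in size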
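HEK-293-SNCA-luc cells (1500/well) plated 24 h, then exposed 24 h to a dilution series; GF-AFC added 30 min at 37C, fluorescence 405/540 nm; normalised to medium-only and DMSO wells, Hill fit.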
KDM5B inh: KDM5B demethylase inhibition; 220,000 compounds, 2.6% hits; Q9UGL1; Potency, µM (series often up to 57.7 µM), usual class: inhibitors; KDM5B demethylase, FDH-coupled NADH fluorescence (FDH is formaldehyde dehydrogenase); also: potency is read from the fitted curve at half-maximal effect; 0% is about no effect; nearly all actives have a fitted effect of over 70% in size
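KDM5BΔAP (200 nM final) in 50 mM HEPES pH 7.5, 0.01% Tween-20 was preincubated 10 min at RT with compound over a concentration range. Substrate mix (H3K4me3 12.5 µM, α-KG 25 µM, Fe²⁺, ascorbate, NAD⁺, FDH) was added, and NADH fluorescence change over 30 min gave dose-response curves.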
* marks the source's active call; other numbers are inactive results; i = inactive; ? = inconclusive; . = no result given; [ ] = another dose, or the depositor's remark. An excerpt weighted towards active compounds, which were near 2.8% of everything screened. Unless noted, calls follow the shape of the dose curve; as a rule, active = well fitted curve in the direction sought with a large enough effect; inconclusive = small, poorly fitted or top-dose-only effect, or another doubt; inactive = no such curve, though single readings can be large; an effect the other way counts as inactive or inconclusive.

SMILES	SNCA expr inhib	IP6K1 inh	SNCA viab count	KDM5B inh
Cc1ccc(SCC(=O)NC2(C#N)CCCC2)nc1	.	.	.	i
COc1nccnc1NC1CCN(C(=O)c2n[nH]c3c2CCCC3)CC1	3%	-4	-7%	32µM*
CCNc1nc(-c2[nH]c(C)c(C(=O)OC)c2C)cs1	.	.	.	i
Cn1c(=O)c2ccnn2c2ccc(C(=O)NCC3CCN(Cc4ccccc4F)CC3)cc21	-6%	6	3%	32µM*
O=C(c1ccoc1)N1CCC(Nc2cccnc2)C1 (stereo not drawn)	-32%	0	-26%	13µM*
CCN(CCc1ccncc1)S(=O)(=O)c1cc(N2C(=O)CCS2(=O)=O)ccc1OC	.	.	.	i
Cc1occc1-c1nc2ncccc2[nH]1	-14%[87.6 µM]	0	8%[87.6 µM]	32µM*
CCOc1ccc(-c2ccnc(NC[C@@H]3CCCO3)n2)cc1C(=O)O	?	-10	0%	22µM*
CC(NC(=O)CSc1nnc(-c2ccncc2)n1-c1ccc(F)cc1)c1ccc2c(c1)OCO2 (stereo not drawn)	.	.	.	i
O=C(NCCc1ccccc1F)c1cc(Br)cn2ccnc12	164%	-15	-9%	28µM*
COc1ccc(NC(=O)Cn2cnc3c(nnn3Cc3ccc(C)cc3)c2=O)c(OC)c1	.	.	.	i
CNC(=O)c1cc(-c2cccnc2)cc2c1OCCN2Cc1cccnc1	3%[87.6 µM]	-25	-1%[87.6 µM]	i
CC1CCCC(NC(=S)Nc2ccccc2)C1C (stereo not drawn)	.	.	.	i
COc1ccc(-c2nc(C)nc3c2CCN(CC2CCCCC2)CC3)cc1	-5%	-3	-14%	28µM*
Cc1nc(-c2ccccc2OC2CN(C(=O)c3cccc4[nH]ccc34)C2)no1	33%	-2	-5%	28µM*
Cc1nc2scc(CC(=O)NCc3ccco3)n2c(=O)c1-c1cc(C)n(-c2ccccc2F)n1	6%	-3	-1%	28µM*
COc1cccc(NC(=O)NC[C@@H]2C=C(C)[C@H](CC(=O)N3CCN(c4ccccn4)CC3)C[C@H]2C(C)C)c1	?	5	?	32µM*
c1cn2c(NC3CCCCC3)c(-c3ccc(N4CCOCC4)cc3)nc2cn1	.	.	.	i
Fc1ccc(CNC(=S)NCc2ccccc2Br)cc1	.	.	.	i
COc1cccc(-c2ccc3c(N)c(C(=O)Nc4cc(F)ccc4F)sc3n2)c1	106%	18	?	i
O=C(O)c1nnn(-c2ccc(F)cc2)c1C(F)(F)F	.	.	.	i
Cc1cc(N2CCCN(c3nccc(-c4c(C)nn(C)c4C)n3)CC2)ccn1	-29%	0	10%	28µM*
c1ccc(CN2CCC[C@H]2c2nc(-c3ccnc(N4CCOCC4)c3)no2)cc1	33%[87.6 µM]	4	-18%[87.6 µM]	35µM*
COc1ccc(-c2cc(-c3cccnc3)c3cncn3c2)cn1	23%[87.6 µM]	-15	-11%[87.6 µM]	?
CN(CC(=O)Nc1cc2[nH]c(=O)[nH]c2cc1Br)Cc1ccccc1N1CCCCC1	.	.	.	i
SMILES	SNCA expr inhib	IP6K1 inh	SNCA viab count	KDM5B inh
CCCOc1nccnc1NC1CCN(C(=O)NCc2ccco2)CC1	-12%	-3	-1%	25µM*
CC(=O)N1CCC2(CC1)CCN(c1ncccc1C#N)CC2CO (stereo not drawn)	5%	-7	0%	32µM*
O=C(Nc1cccc(C(F)(F)F)c1)c1nc2c(o1)CCN(Cc1cccs1)CC2	3%[87.6 µM]	11	0%[87.6 µM]	32µM*
CCc1nc2ccccc2c(C(=O)OC(C)C(=O)NC(N)=O)c1C (stereo not drawn)	.	.	.	i
COc1ccc(C(=O)N2CCCC3(C2)Nc2cccnc2NC3=NC2CCCC2)cn1 (stereo not drawn)	-20%	1	-18%	?
Cc1noc(C)c1CC(=O)N1CCCC2(C1)Nc1cccnc1NC2=NCc1ccccc1 (stereo not drawn)	3%	12	3%	28µM*
CCOC(=O)CSc1nc2ccccc2c(=O)n1-c1ccccc1OC	.	.	.	i
O=C(CSc1nnc(-c2ccc(Cl)cc2)n1CC1CCCO1)Nc1ccc2c(c1)OCO2 (stereo not drawn)	.	.	.	i
FC(F)(F)c1ccccc1-c1cc(-c2cccnc2)c2cncn2c1	?	-11	1%[87.6 µM]	?
COC(=O)[C@@H]1Cc2c([nH]c3ccccc23)[C@H]2C[C@H](NC[C@H]3CCCO3)C[C@@H](c3ccccc3F)N21	-12%	9	-14%	28µM*
